Eleven compounds from PubChem BioAssay can be followed below.

Inconclusive results are not listed. The source made the active and inactive calls.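 How the source made its calls, unless noted: active means viability loss from added drug above about 55%, and viability with drug at most 40%, in both replicates (limit read from the data, passing the limit was not always enough); inconclusive means both conditions met in only one replicate; inactive means neither replicate meets both conditions.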

A short description of assay [1]: reduced viability of SK-BR-3 breast cancer cells – cell-based, 24 h, human, pilot screen (AID 572;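 active means viability at or below 10% of carrier control in both of two separate runs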;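 further: compound exposure lasted between 18 and 24 h rather than exactly 24 h; 100% = carrier-treated control wells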). Conditions: SK-BR-3 viability, CellTiter-Glo luminescence, at 10 µM, stronger effect = lower value.
The nature of assay [2]: HUVEC growth inhibition – cell-based, human, primary screen (AID 575;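 active means viability at or below 30% in both replicate assays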;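 further: 100% = median of untreated cell wells with 0.1% DMSO on each plate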). As to conditions: HUVEC proliferation, CellTiter-Glo luminescence, 72 h; at 10 µM; stronger effect = lower value. (In general: ATP-based viability assays read luminescence as a measure of living cells.)
A short description of assay [3]: H69AR cell proliferation blockers – human, duplicate replicates, primary screen (AID 580;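 active means viability at or under a set limit in both replicates, limit being median viability minus 3 SD, cut at about 48% in these data, passing the limit was not always enough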;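 further: 100% = mean luminescence of untreated wells and 0% = no signal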). Conditions: H69AR lung tumor cells viability, ATP luminescence, 72 h; at 10 µM; stronger effect = lower value.
Assay [4] in a line: MRP1 drug-resistance reversers in H69AR cells – cell-based, doxorubicin co-treatment, pilot screen (AID 601). Conditions: CellTiter-Glo, 72 h, at 10 µM; for differential viability (reversal): stronger effect = higher value.
Assay [5] in a line: yeast transport mutant growth inhibition pilot in 384-well plates, post-Golgi transport modulator project (AID 636; in the data active means inhibition above about 31%). Conditions: absorbance 615 nm, about 18 h, stronger effect = higher value.
Assay [6] in a line: growth suppression of yeast trafficking mutant, preliminary HTS, modulators of trafficking downstream of Golgi apparatus project, 1536-format plate, OD 615 nm (AID 637; in the data active means inhibition above about 30%). Conditions: yeast transport mutant growth, absorbance 615 nm, 18 h; stronger effect = higher value.
The nature of assay [7]: S. cerevisiae growth inhibition in permissive medium (OD615), pilot counter-assay for S. cerevisiae lifespan shortening project, permissive growth control (AID 705;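 active means growth inhibition above 25% in both replicates, a cutoff set 3 SD above the mean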). As to conditions: OD615, 24 h, at 10 µM, stronger effect = higher value.
Assay [8] is described as follows: S. cerevisiae growth inhibition in restrictive medium, OD615, pilot screen, restrictive growth control, yeast lifespan reduction project (AID 706;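 active means growth inhibition above a set limit, 3 SD over mean compound inhibition, in both replicates, cut at about 43% in these data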;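 further: modified DeaD lifespan yeast strain shifted to restrictive glucose medium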). As to conditions: OD615, 48 h, at 10 µM, stronger effect = higher value.
Assay [9] in a line: doxorubicin toxicity protection in MRP-1 cells – H69AR cells, CellTiter-Glo, duplicate, MRP-1 activator project, pilot screen (AID 807;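 active means viability increase at or above a cutoff of the median across tested compounds plus 3 SD, cut at about 8.5% in these data, passing the limit was not always enough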;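 further: compound pretreatment 18-22 h then 72 h combined with doxorubicin; 0% = doxorubicin alone and 100% = vehicle without doxorubicin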). As to conditions: H69AR viability with doxorubicin, CellTiter-Glo luminescence; at 10 µM; stronger effect = higher value.
The nature of assay [10]: viability of HCT116 without oncogenic beta-catenin – human colon tumor cells, pilot screen (AID 823;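 active means cell viability at or below a set limit in both duplicate runs, the limit being the all-compound median minus 4 SD, cut at about 23% in these data, passing the limit was not always enough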;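 further: 0% = wells killed by 20 µM Hyamine and 100% = untreated DMSO cell wells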). Conditions: HCT116 beta-catenin knockout viability, CellTiter-Glo, 60 h; at 10 µM; stronger effect = lower value.
Assay [11] is described as follows: viability of PTEN-null HCT116 cells – cell-based, HCT116 clonal line, CellTiter-Glo, pilot screen (AID 824;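 active means viability at or below 27.92% in each of two runs, the all-compound median minus 4 SD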;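 further: 0% = 20 µM Hyamine control and 100% = vehicle cell control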). Conditions: HCT116 PTEN-deleted viability, 60 h, at 10 µM, stronger effect = lower value.
Assay [12] is described as follows: RAM pathway blockade in budding yeast – dse1pr::URA3 reporter, 5-FOA selection, pilot screen (AID 869;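 active means inhibition over a set limit, the all-compound mean plus 3 SD, in both replicate runs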;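 further: 0% = DMSO wells with no growth and 100% = 10 µM 1-NA-PP1 with full growth; RAM network block rescues cells from 5-FOA so hits raise OD615 growth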). Conditions: S. cerevisiae dse1pr::URA3 5-FOA growth, OD615, 2 d; at 10 µM; stronger effect = higher value; strain carries analog-sensitive mutant Cbk1 kinase.
Assay [13] in a line: RAM signaling pathway blockade in yeast – S. cerevisiae, Pdr1DBD-CYC8 efflux-inhibited sensitized strain, primary screen (AID 1298;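 active means RAM network inhibition above 8.4% in each of two replicates, 3 SD over the compound average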;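 further: 0% = DMSO untreated cells without growth and 100% = 10 µM 1-NA-PP1 full growth; higher means more yeast growth rescued from 5-FOA killing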). Conditions: S. cerevisiae cbk1-as DSE1-URA3 strain, 5-FOA growth OD615, 2 d; at 50 µM; stronger effect = higher value.
Setting [14] is: H69AR cells + 2 uM doxorubicin, measured here: viability with 2 uM doxorubicin, stronger effect = lower value.
The mark [15] stands for this setting: H69AR cells, compound alone cytotoxicity.

Broadly, the viability is a read-out of living cells in per cent, often relative to untreated cells. In general, inhibition refers to the drop in the measured response relative to a control, in per cent. `CC12CN3CCN(CC(C3)C1(O)CN1CCCCC1)C2` (centres undefined): the viability in assay [1] is 119% (inactive); in [2], 95.5% (inactive); in assay [3], 92.5% (inactive); in [4] (setting [14]), 89.2%; in assay [4] (setting [15]) it was 92.5%; in assay [10], 88.3% (inactive). For the same compound, in assay [11], the viability is 85.1% (inactive). For the same compound, the differential viability (reversal) in assay [4] (H69AR cells + 2 uM doxorubicin) was 3.25% (inactive). In addition, the results for the inhibition in [5], in assay [6] and in [12] were -8.13% (inactive), -0.18% (inactive) and 1.06% (inactive), respectively. The growth inhibition is -9.73% (inactive) in assay [7] and -6.28% (inactive) in [8]. Moreover, the viability increase in [9] was -1.63% (inactive). The RAM network inhibition in assay [13] was 1.07% (inactive).
Take `COc1ccc(N2CCN(C(=O)CSc3ccccc3)CC2)cc1`: the viability was 113% (inactive) in assay [1]; 103% (inactive) in assay [2]; 95.5% (inactive) in assay [3]; 83% in [4] (setting [14]); 95.5% in assay [4] (setting [15]); 93.2% (inactive) in assay [10]. Also, the viability in assay [11] is 85.9% (inactive). Further, the differential viability (reversal) in [4] (H69AR cells + 2 uM doxorubicin) is 12.5% (inactive). In addition, the inhibition in assay [5] is -8.13% (inactive); in assay [6] it was -2.18% (inactive); in [12], 1.16% (inactive). The growth inhibition in assay [7] was 3.53% (inactive); in assay [8] it was 11.6% (inactive). For the same compound, the viability increase in [9] is -3.92% (inactive). The RAM network inhibition in [13] was 3.22% (inactive).
In the case of `COc1ccccc1OCCNC(=O)c1cccs1`, the viability is 84% (inactive) in assay [1]; 115% (inactive) in assay [2]; 91.1% (inactive) in [3]; 81.6% in assay [4] (setting [14]); 91.1% in [4] (setting [15]); 97.9% (inactive) in [10]. Besides, the viability in assay [11] was 103% (inactive). The differential viability (reversal) in assay [4] (H69AR cells + 2 uM doxorubicin) was 9.52% (inactive). Further, the values for the inhibition in assay [5], in assay [6] and in assay [12] were -3.33% (inactive), -0.18% (inactive) and 1.21% (inactive), respectively. In addition, the growth inhibition is -6.5% (inactive) in assay [7] and 3.83% (inactive) in assay [8]. The viability increase in assay [9] is 0.85% (inactive). Also, the RAM network inhibition in assay [13] is 7.11% (inactive).
On to `CCCc1cc(=O)oc2cc(C)cc(OC(=O)c3ccco3)c12`, for which the viability in assay [1] was 97% (inactive); in [2], 62.2% (inactive); in assay [3] it was 95.8% (inactive); in [4] (setting [14]), 86.5%; in assay [4] (setting [15]), 95.8%; in [10] it was 96.7% (inactive). Also, in [11], the viability is 80.6% (inactive). For the same compound, the differential viability (reversal) in assay [4] (H69AR cells + 2 uM doxorubicin) was 9.31% (inactive). Moreover, the inhibition in assay [5] is -6.93% (inactive); in assay [6] it was -7.82% (inactive); in assay [12], 3.94% (inactive). In addition, the growth inhibition was -7.19% (inactive) in assay [7] and -12.2% (inactive) in [8]. Besides, the viability increase in assay [9] was -1.16% (inactive). Also, in assay [13], the RAM network inhibition is 4.75% (inactive).
In the case of `CC(=O)NCCc1ccc(S(=O)(=O)NCc2ccc3c(c2)OCO3)cc1`, the viability in assay [1] is 91% (inactive); in [2] it was 91.9% (inactive); in assay [3], 103% (inactive); in assay [4] (setting [14]), 91.3%; in assay [4] (setting [15]), 103%; in assay [10] it was 96.1% (inactive). Further, in assay [11], the viability was 97.1% (inactive). The differential viability (reversal) in [4] (H69AR cells + 2 uM doxorubicin) was 12% (inactive). The figures for the inhibition in [5], in assay [6] and in [12] were -8.27% (inactive), -6.18% (inactive) and 1.12% (inactive), respectively. The growth inhibition in assay [7] is -15.2% (inactive); in [8], -5.52% (inactive). Moreover, the viability increase in assay [9] is 0.44% (inactive). For the same compound, the RAM network inhibition in assay [13] is 1.84% (inactive).
With `O=C(/C=C/N1CCOCC1)c1ccc(-c2ccccc2)cc1`, the viability was 104% (inactive) in assay [1]; 81.8% (inactive) in assay [2]; 89.5% (inactive) in [3]; 81.8% in assay [4] (setting [14]); 89.5% in [4] (setting [15]); 88.4% (inactive) in assay [10]. For the same compound, the viability in assay [11] is 80.6% (inactive). In assay [4] (H69AR cells + 2 uM doxorubicin), the differential viability (reversal) was 7.73% (inactive). Besides, the inhibition is -5.07% (inactive) in assay [5], -2% (inactive) in assay [6] and -0.475% (inactive) in assay [12]. The growth inhibition in assay [7] is 99.4% (active); in assay [8] it was 100% (active). For the same compound, the viability increase in assay [9] is -1.77% (inactive). The RAM network inhibition in assay [13] was -1.36% (inactive).
Consider `Cc1cccc(N(CC(=O)N2CCCC2)S(=O)(=O)c2ccccc2)c1C`, for which the viability in assay [1] is 106% (inactive); in assay [2], 112% (inactive); in [3], 88.5% (inactive); in [4] (setting [14]) it was 88.8%; in assay [4] (setting [15]), 88.5%; in assay [10], 93.9% (inactive). The viability in assay [11] was 93.6% (inactive). In addition, the differential viability (reversal) in [4] (H69AR cells + 2 uM doxorubicin) was -0.32% (inactive). For the same compound, the inhibition in assay [5] is -2.27% (inactive); in [6], 1.82% (inactive); in [12] it was 2.05% (inactive). The growth inhibition was -1.1% (inactive) in assay [7] and 4.24% (inactive) in [8]. Further, in assay [9], the viability increase is -1.18% (inactive). In addition, the RAM network inhibition in assay [13] is 3.22% (inactive).
Regarding `Cc1ccc(S(=O)(=O)N(CC(=O)N2CCC(C(N)=O)CC2)Cc2ccc(F)cc2)cc1`, the viability in assay [1] is 93% (inactive); in [2], 110% (inactive); in assay [3], 100% (inactive); in assay [4] (setting [14]), 88.8%; in assay [4] (setting [15]), 100%; in assay [10] it was 97.5% (inactive). Besides, the viability in assay [11] is 87.2% (inactive). In addition, the differential viability (reversal) in [4] (H69AR cells + 2 uM doxorubicin) was 11.3% (inactive). The inhibition in assay [5] was -3.87% (inactive); in assay [6] it was -3.45% (inactive); in assay [12], -0.07% (inactive). In addition, the growth inhibition was -1.11% (inactive) in assay [7] and 2.36% (inactive) in assay [8]. Moreover, the viability increase in [9] is -2.26% (inactive). Moreover, the RAM network inhibition in [13] is 1.49% (inactive).
Take `Cc1nonc1NC(=O)c1ccccc1Br`: the viability was 101% (inactive) in assay [1]; 95.8% (inactive) in assay [2]; 91.8% (inactive) in assay [3]; 86.8% in assay [4] (setting [14]); 91.8% in assay [4] (setting [15]); 93.7% (inactive) in [10]. For the same compound, in [11], the viability was 101% (inactive). In addition, the differential viability (reversal) in assay [4] (H69AR cells + 2 uM doxorubicin) was 4.93% (inactive). In addition, the inhibition in assay [5] was -3.6% (inactive); in assay [6], -1.64% (inactive); in assay [12], 2.3% (inactive). The growth inhibition in [7] was -16.1% (inactive); in assay [8], -8.82% (inactive). The viability increase in assay [9] is 0.21% (inactive). The RAM network inhibition in [13] was -0.15% (inactive).
`O=C(CCn1[nH]c(=O)c2ccccc2c1=O)NCCO`: the viability was 78% (inactive) in [1]; 118% (inactive) in assay [2]; 89.3% (inactive) in assay [3]; 91.9% in assay [4] (setting [14]); 89.3% in assay [4] (setting [15]); 102% (inactive) in assay [10]. Moreover, the viability in assay [11] was 102% (inactive). The differential viability (reversal) in assay [4] (H69AR cells + 2 uM doxorubicin) is -2.56% (inactive). The inhibition was -7.07% (inactive) in [5], -7.27% (inactive) in assay [6] and 0.26% (inactive) in [12]. The growth inhibition was -16.2% (inactive) in [7] and -13.6% (inactive) in [8]. Moreover, in [9], the viability increase was -0.03% (inactive). Also, the RAM network inhibition in assay [13] was 0.2% (inactive).
On to `c1ccc(-c2nnc(SCc3nc4ccccc4[nH]3)o2)cc1`, for which the viability in [1] is 94% (inactive); in assay [2], 98.9% (inactive); in [3], 88.8% (inactive); in [4] (setting [14]) it was 85.8%; in [4] (setting [15]), 88.8%; in assay [10] it was 93.5% (inactive). Further, the viability in assay [11] is 88.8% (inactive). The differential viability (reversal) in [4] (H69AR cells + 2 uM doxorubicin) is 2.98% (inactive). Further, the inhibition is -5.6% (inactive) in [5], 0.91% (inactive) in assay [6] and 1.33% (inactive) in assay [12]. For the same compound, the growth inhibition in [7] was 7.59% (inactive). Moreover, in assay [9], the viability increase was -5.05% (inactive). In assay [13], the RAM network inhibition is 1.69% (inactive).
